In assay [1] the target is T1, Serine/threonine-protein kinase Nek9 (Homo sapiens) (UniProt Q8TD19).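 Note: each value is a mean percent inhibition of NEK9.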
T1 sequence (whole entry): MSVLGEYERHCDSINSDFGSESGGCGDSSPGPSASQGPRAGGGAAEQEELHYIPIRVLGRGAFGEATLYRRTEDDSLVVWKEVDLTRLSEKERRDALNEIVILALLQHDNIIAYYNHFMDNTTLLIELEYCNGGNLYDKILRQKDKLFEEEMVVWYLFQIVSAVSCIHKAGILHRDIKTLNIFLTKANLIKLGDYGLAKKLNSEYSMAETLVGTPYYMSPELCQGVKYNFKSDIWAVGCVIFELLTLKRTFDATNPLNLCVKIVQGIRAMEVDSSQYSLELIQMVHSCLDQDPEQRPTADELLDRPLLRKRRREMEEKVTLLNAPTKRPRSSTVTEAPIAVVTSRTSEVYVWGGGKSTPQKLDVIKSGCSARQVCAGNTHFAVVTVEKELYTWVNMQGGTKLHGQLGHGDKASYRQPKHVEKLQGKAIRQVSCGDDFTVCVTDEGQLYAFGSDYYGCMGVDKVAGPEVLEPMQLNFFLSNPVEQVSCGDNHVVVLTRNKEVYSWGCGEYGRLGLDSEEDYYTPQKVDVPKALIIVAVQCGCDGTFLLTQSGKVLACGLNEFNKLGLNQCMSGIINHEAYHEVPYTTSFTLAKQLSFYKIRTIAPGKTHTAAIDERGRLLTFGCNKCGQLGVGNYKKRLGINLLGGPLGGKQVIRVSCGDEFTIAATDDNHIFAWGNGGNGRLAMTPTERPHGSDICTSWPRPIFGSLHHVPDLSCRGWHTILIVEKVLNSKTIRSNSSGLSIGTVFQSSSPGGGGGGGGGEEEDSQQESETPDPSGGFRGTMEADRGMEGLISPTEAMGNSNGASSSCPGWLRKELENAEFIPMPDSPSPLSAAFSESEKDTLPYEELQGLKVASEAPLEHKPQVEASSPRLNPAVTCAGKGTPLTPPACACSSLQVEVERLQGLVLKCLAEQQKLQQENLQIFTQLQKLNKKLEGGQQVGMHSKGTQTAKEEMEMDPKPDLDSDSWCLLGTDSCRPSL
The note with it: at 1 µM.

In assay [2] the target is Serine/threonine-protein kinase PLK1 (Homo sapiens) (UniProt P53350). Conditions: at 0.1 µM.
Chain of Serine/threonine-protein kinase PLK1 (Homo sapiens) (P53350 whole entry): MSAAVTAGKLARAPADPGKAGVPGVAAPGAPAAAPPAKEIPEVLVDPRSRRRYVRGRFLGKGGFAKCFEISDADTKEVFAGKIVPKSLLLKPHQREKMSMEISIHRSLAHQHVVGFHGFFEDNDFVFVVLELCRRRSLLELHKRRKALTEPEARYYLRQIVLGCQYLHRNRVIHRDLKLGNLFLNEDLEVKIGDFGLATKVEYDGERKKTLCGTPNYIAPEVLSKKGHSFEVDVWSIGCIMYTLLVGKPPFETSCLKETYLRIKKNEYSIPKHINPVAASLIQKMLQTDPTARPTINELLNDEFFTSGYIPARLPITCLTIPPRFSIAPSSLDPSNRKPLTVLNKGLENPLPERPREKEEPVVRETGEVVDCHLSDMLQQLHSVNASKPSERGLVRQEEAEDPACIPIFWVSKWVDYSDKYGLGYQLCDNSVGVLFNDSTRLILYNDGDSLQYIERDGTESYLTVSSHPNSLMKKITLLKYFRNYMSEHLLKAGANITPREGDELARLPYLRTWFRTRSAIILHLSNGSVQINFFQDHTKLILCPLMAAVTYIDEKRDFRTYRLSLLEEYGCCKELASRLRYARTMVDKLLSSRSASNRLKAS
For assay [3] the target is unchanged. Conditions: at 1 µM.
The target of assay [4] is T2, Dual specificity protein kinase TTK (Homo sapiens) (UniProt P33981).
T2 sequence (whole entry): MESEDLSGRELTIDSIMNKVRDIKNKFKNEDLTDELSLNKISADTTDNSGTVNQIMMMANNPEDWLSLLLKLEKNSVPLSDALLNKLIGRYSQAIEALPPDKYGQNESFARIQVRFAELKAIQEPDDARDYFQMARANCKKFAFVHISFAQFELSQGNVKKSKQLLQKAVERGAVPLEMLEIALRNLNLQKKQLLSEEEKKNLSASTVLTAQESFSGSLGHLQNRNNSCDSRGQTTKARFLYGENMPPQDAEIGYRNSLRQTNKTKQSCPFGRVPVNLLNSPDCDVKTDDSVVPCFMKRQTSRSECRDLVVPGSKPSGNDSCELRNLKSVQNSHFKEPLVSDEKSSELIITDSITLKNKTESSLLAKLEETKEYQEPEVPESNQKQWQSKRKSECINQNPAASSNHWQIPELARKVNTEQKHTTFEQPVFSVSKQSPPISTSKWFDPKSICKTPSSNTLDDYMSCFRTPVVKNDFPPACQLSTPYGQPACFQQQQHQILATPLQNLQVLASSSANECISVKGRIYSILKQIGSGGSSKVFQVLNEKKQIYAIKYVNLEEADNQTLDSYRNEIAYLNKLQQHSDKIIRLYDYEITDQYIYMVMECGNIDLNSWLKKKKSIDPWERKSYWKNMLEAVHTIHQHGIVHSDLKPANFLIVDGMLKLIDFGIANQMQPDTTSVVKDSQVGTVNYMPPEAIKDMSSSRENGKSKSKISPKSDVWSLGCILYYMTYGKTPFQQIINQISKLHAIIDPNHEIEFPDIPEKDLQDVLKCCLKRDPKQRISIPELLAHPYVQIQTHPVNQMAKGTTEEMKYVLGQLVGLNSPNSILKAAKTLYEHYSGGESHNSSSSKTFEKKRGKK
The note with it: at 0.1 µM.

Assay [5] deals with T3, Receptor-type tyrosine-protein kinase FLT3 (Homo sapiens), P36888 [D835Y].
T3 sequence (whole entry): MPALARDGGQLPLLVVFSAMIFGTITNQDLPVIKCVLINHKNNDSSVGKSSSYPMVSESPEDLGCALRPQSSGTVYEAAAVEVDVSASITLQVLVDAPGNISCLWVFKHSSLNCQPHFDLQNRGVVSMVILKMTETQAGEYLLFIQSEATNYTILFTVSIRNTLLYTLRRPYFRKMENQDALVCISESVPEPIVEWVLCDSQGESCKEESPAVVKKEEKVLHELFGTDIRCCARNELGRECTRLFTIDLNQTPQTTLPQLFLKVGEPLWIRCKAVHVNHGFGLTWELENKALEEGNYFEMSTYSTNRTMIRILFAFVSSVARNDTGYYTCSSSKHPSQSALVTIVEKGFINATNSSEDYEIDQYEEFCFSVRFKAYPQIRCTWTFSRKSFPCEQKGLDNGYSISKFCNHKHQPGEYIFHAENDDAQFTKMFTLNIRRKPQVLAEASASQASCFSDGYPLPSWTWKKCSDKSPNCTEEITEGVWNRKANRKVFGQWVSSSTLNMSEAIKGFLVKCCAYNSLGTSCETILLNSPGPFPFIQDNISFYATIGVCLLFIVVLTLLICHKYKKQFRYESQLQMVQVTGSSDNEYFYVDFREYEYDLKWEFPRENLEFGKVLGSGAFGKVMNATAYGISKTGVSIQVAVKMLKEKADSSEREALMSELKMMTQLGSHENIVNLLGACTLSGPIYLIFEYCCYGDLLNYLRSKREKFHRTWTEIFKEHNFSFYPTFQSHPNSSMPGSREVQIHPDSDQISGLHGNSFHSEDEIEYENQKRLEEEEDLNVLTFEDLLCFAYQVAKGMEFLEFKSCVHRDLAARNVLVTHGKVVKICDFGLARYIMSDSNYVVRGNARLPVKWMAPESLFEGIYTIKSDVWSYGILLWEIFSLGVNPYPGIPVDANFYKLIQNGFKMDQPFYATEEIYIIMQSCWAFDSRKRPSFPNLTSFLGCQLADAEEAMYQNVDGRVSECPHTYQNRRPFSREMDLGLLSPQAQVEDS
The note with it: at 1 µM.

Assay [6] has as its target Vascular endothelial growth factor receptor 3 (Homo sapiens) (UniProt P35916). Conditions: at 0.1 µM.
The target is the same in assay [7]. Conditions: at 1 µM.
Assay [8] deals with Macrophage colony-stimulating factor 1 receptor (Homo sapiens) (UniProt P07333). The note with it: at 0.1 µM.
Chain of Macrophage colony-stimulating factor 1 receptor (Homo sapiens) (P07333 whole entry): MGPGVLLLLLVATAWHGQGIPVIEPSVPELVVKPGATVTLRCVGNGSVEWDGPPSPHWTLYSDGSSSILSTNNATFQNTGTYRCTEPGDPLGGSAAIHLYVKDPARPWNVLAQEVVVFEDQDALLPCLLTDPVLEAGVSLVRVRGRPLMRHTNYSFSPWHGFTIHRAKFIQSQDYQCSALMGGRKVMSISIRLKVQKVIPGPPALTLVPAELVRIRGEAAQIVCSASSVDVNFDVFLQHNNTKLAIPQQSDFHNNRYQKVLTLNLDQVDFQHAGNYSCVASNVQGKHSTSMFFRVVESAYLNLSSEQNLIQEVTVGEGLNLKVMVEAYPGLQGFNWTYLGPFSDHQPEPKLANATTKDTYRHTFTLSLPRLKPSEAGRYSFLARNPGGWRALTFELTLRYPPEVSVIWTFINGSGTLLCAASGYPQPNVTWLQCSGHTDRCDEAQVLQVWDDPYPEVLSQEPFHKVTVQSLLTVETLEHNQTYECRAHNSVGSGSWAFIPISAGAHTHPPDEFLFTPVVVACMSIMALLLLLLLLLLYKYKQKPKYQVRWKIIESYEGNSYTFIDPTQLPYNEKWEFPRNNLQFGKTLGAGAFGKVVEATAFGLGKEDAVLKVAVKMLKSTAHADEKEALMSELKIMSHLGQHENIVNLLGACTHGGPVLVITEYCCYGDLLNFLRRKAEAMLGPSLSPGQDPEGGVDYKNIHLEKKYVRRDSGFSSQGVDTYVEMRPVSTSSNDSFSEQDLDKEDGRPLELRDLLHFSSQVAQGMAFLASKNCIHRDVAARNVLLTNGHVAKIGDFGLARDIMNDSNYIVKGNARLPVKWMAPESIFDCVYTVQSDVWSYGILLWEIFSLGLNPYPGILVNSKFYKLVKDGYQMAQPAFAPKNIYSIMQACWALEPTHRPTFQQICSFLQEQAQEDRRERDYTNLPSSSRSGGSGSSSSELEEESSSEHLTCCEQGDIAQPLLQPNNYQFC
For assay [9] the target is unchanged. The note with it: at 1 µM.
For assay [10], the target named is Tyrosine-protein kinase Fyn (Homo sapiens) (UniProt P06241). The note with it: at 0.1 µM.
Chain of Tyrosine-protein kinase Fyn (Homo sapiens) (P06241 2-537 limits assumed): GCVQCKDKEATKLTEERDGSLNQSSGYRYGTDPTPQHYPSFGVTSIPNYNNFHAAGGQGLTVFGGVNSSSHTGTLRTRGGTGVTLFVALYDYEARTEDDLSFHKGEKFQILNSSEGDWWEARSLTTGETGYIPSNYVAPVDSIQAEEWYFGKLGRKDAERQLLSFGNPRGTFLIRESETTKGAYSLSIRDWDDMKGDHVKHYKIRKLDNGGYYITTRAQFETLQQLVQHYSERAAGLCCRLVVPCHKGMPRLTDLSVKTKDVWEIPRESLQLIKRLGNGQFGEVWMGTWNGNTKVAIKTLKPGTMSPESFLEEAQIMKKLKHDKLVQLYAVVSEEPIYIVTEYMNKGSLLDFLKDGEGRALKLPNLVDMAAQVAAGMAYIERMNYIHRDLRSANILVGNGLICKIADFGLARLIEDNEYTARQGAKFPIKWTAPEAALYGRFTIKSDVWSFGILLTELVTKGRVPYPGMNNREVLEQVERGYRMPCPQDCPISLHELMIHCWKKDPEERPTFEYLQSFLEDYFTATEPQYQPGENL

Chain of Vascular endothelial growth factor receptor 3 (Homo sapiens) (P35916 whole entry): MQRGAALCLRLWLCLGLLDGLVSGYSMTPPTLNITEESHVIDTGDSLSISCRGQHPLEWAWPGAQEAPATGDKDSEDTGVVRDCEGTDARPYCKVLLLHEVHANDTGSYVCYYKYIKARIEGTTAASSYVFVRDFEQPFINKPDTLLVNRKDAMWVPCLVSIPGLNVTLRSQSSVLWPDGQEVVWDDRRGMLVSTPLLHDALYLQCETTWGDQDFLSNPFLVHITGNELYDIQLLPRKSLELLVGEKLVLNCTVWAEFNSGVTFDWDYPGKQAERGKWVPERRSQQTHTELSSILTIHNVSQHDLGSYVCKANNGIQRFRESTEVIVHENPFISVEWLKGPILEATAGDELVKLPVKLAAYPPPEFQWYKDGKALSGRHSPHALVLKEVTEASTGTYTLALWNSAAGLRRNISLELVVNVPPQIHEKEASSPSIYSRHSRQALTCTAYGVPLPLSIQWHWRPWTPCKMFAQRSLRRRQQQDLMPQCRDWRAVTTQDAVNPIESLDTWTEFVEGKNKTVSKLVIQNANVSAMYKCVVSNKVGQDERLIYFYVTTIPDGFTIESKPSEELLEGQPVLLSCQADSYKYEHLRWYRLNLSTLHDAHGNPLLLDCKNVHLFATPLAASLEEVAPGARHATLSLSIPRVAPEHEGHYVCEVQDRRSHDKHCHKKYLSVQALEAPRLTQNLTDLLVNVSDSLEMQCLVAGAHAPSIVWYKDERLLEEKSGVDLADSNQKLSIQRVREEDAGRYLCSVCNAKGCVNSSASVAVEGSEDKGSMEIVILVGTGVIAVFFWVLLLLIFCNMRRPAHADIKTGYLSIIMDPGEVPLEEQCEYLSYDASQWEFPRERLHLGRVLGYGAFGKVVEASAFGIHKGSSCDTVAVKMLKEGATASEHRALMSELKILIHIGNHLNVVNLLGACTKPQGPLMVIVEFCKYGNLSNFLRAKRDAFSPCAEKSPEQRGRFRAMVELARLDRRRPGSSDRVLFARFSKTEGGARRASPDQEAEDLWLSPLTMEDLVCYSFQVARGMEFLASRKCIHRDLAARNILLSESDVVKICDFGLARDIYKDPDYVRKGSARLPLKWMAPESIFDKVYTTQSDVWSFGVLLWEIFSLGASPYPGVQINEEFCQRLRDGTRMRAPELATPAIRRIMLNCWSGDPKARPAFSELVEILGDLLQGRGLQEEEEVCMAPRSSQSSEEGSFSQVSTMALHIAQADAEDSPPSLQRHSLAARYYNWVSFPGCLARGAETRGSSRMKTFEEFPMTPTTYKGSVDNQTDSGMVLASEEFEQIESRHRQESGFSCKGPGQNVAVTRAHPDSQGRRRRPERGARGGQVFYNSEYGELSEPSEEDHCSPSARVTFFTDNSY

The inhibition is the change of the read-out against control, counted positive when it falls. Take `CN(C)CCOc1ccc(-c2nc(-c3ccncc3)c(-c3ccc4c(c3)CC/C4=N\O)[nH]2)cc1`: the inhibition in [1] is 4.4%; in assay [2], 2.08%; in assay [3] it was 2.04%; in [4] it was 6.91%; in assay [5], 7.87%; in assay [6] it was 1.85%. The inhibition was 3.47% in assay [7], -1.89% in [8], 4.02% in assay [9] and 0.02% in [10].
Turning to `CCn1cc(-c2ccnc3[nH]ccc23)c(-c2cccc(NC(=O)Nc3ccc(OCc4ccccc4)cc3)c2)n1`, the inhibition in assay [1] is 1.16%; in [2] it was -0.45%; in assay [3], -0.98%; in assay [4] it was 7.9%; in assay [5] it was 0.68%; in [6], -0.45%. Also, the inhibition is -0.67% in [7], -7.9% in assay [8], 0.27% in assay [9] and 0.67% in assay [10].
Regarding `c1ccc(-c2nc3n(c2-c2ccc4c(c2)OCO4)CCC3)nc1`, the inhibition in assay [1] came out at 0.13%; in [2] it was 1.59%; in assay [3] it was 1.37%; in assay [4], 4.41%; in assay [5], 4.03%; in assay [6] it was 13.3%. The inhibition came to 15.8% in assay [7], 4.57% in assay [8], 1.74% in [9] and 1.85% in [10].
For the compound `COc1cccc(-c2c[nH]c3c(N/N=C/c4ccncc4)ncnc23)c1`, the inhibition stood at 5.28% in assay [1]; 2.36% in assay [2]; 1.97% in assay [3]; 7.43% in [4]; 62.7% in assay [5]; 4.35% in [6]. Also, the inhibition is 29.5% in assay [7], 21.6% in assay [8], 68.6% in assay [9] and 14.4% in [10].
`COc1ccc(-c2nn3ncccc3c2-c2ccnc(Nc3ccc4c(c3)OCCO4)n2)cc1`: the inhibition in [1] came out at 8.39%; in assay [2] it was 2.68%; in assay [3] it was 2.45%; in [4] it was 4.08%; in [5], 0.07%; in assay [6], 8.62%. Moreover, the inhibition in assay [7] worked out at 56.4%; in assay [8], 19.6%; in [9], 66.8%; in assay [10], 5.65%.
For the compound `Cc1ccc2c(-c3ccnc(Nc4ccccc4)n3)c(-c3ccc(F)cc3)nn2n1`, the inhibition is 5.94% in assay [1]; 1.63% in assay [2]; 1.62% in assay [3]; 4.36% in [4]; -2.14% in assay [5]; 5.68% in [6]. For the same compound, the inhibition was found to be 28.3% in assay [7], 10.5% in assay [8], 45.1% in assay [9] and 18.7% in [10].
Turning to `COc1ccc(-c2oc3ncnc(N)c3c2-c2ccc(NC(=O)Nc3cc(C(F)(F)F)ccc3F)cc2)cc1`, the inhibition in assay [1] turned out to be 39.3%; in assay [2] it was 5.59%; in assay [3] it was 4.48%; in assay [4], 8.85%; in [5], 47.1%; in assay [6] it was 47.4%. In addition, the inhibition in assay [7] came to 98.4%; in assay [8], 21.9%; in assay [9], 90.2%; in [10], 8%.
For `O=C(O[C@H]1CN[C@H](C#Cc2cc3ncnc(Nc4ccc(Cc5ccccc5)cc4)c3s2)C1)N1CCOCC1`, the inhibition in [1] is 7.49%; in assay [2], 1.59%; in assay [3], 1.47%; in [4] it was 3.54%; in assay [5], -0.77%; in assay [6], -2.62%. For the same compound, the inhibition in assay [7] is 4.62%; in assay [8] it was -3.48%; in [9], 3.66%; in [10], -0.06%.
For `Cc1cccc2c1NC(=O)/C2=N\Nc1ccc(S(N)(=O)=O)cc1`, the inhibition came to 3.99% in [1]; 0.77% in assay [2]; 2.15% in [3]; 1.78% in [4]; 10.5% in [5]; 3.59% in [6]. For the same compound, the inhibition in [7] is -0.85%; in assay [8], 2.22%; in assay [9] it was 7.87%; in assay [10], 2.11%.

Source of the values: ChEMBL document CHEMBL1961873, “Compounds: GSK PKIS; Assays: Nanosyn kinase panel” (2012).
